Test results reported in PubChem BioAssay (Tox21).
Results filed as inconclusive are left out. Where a call stands in place of a potency, no number is given. Calls of active or inactive are those of the source. Calls follow the shape of the full dose curve.

Tests used:
[1] = target: Acetylcholinesterase (Homo sapiens) (UniProt P22303); assay: Acetylcholinesterase (AChE) small molecule antagonists: enzyme-based qHTS assay (AID 1347397); details: Potency: AChE enzyme activity inhibition; outcome: AChE enzyme activity inhibition; also: nearly all actives have a fitted effect of over 55% in size; also: potency is read from the fitted curve at half-maximal effect
Chain of Acetylcholinesterase (Homo sapiens) (P22303 whole entry, looked up): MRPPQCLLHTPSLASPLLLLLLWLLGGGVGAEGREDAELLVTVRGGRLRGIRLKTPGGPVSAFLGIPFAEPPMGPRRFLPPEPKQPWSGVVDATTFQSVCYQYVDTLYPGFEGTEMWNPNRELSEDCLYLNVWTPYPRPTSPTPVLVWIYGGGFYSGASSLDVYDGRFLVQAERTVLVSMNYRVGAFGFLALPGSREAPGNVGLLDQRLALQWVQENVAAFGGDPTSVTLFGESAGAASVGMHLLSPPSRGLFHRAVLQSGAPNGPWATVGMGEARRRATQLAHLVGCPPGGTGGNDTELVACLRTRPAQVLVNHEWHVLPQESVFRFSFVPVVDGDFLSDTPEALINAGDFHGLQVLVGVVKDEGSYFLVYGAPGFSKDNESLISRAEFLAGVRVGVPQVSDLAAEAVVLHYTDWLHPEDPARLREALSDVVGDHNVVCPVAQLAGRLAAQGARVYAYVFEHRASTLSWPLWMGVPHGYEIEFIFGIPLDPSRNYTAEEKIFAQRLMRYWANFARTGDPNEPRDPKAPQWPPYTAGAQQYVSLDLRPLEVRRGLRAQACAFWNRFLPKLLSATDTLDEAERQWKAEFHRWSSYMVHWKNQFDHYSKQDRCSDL
In short: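 In this quantitative HTS, compounds from the Tox21 10K collection were preincubated 30 min at ambient temperature with recombinant human AChE dispensed at 50 mU/mL. Hydrolysis of acetylthiocholine was then followed for 10 min by DTNB colour development.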

[2] = target: Acetylcholinesterase (Homo sapiens) (UniProt P22303); assay: Acetylcholinesterase (AChE) small molecule antagonists: enzyme-based qHTS assay with human liver microsomes (AID 1347399); details: Potency: qHTS inhibition; outcome: qHTS inhibition; also: nearly all actives have a fitted effect of over 60% in size
In short: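 Recombinant human AChE (50 mU/mL in the enzyme mix) and human liver microsomes (0.25 mg/mL final) were preincubated with compound and NADPH (0.25 mg/mL final) for 30 min at 37 C. Acetylthiocholine/DTNB was then added; thiocholine was read colorimetrically after 10 min at room temperature.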

[3] = target: Acetylcholinesterase (Homo sapiens) (UniProt P22303); assay: Acetylcholinesterase (AChE) small molecule antagonists: fluorescence cell-based qHTS assay (AID 1347398); details: Potency: AChE activity; outcome: AChE activity; also: nearly all actives have a fitted effect of over 50% in size; also: potency is read from the fitted curve at half-maximal effect
In short: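 Cells (SH-SY5Y) attached overnight, were dosed with compound or DMSO vehicle for 30 min at 37 C, and then incubated 40 min at room temperature with acetylthiocholine and Thiolite Green; green fluorescence indexed AChE activity.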

In the case of `C[n+]1ccn(Cc2ccccc2)c1`, the Potency [1] is reported as “inactive” and the Potency [2] is reported as “inactive”.

`CN(C)CCC[C@@]1(c2ccc(F)cc2)OCc2cc(C#N)ccc21` was tested, and the Potency [1] was “inactive” and the Potency [2] was “inactive”.

For `CN(C)CCC=C1c2ccccc2C=Cc2ccccc21`, the outcome [1] was “inactive” and the outcome [2] was “inactive”.

For `CCCC(C)C=O` (stereo not given), the Potency [1] was “inactive”, the Potency [3] was “inactive” and the Potency [2] was “inactive”.

For `CC(C)C(=O)Nc1cccc(C2CN3CCSC3=N2)c1` (stereo not given), the Potency [1] was “inactive” and the Potency [2] was “inactive”.

With `O=C1CCN(c2ccccc2)N1` the Potency [1] was “inactive” and the Potency [2] was “inactive”.

In the case of `C1CCC(C(CC2CCCCN2)C2CCCCC2)CC1` (stereo not given), the Potency [1] is reported as “inactive” and the Potency [2] is reported as “inactive”.

For `CCCCCCCCCCCCCCCC[N+](C)(C)CCN(Cc1ccc(OC)cc1)c1ncccn1`, the Potency [1] was 34.7 µM (active) and the Potency [2] was “inactive”.

For `CCCCCCOC(=O)CC(CC(=O)OCCCCCC)(OC(=O)CCC)C(=O)OCCCCCC`, the Potency [1] was “inactive” and the Potency [2] was “inactive”.

In the case of `Cc1nc2n(c(=O)c1CCN1CCC(c3noc4cc(F)ccc34)CC1)CCCC2`, the Potency [1] is reported as “inactive” and the Potency [2] is reported as “inactive”.

With `CO/N=C1\CN(c2nc3c(cc2F)c(=O)c(C(=O)O)cn3C2CC2)CC1CN` (stereo not given) the outcome [1] was “inactive” and the outcome [2] was “inactive”.

For `CCCC[P+](C)(CCCC)CCCC`, the Potency [1] was “inactive” and the Potency [2] was “inactive”.

For `CN1CCC(=C2c3ccccc3CC(=O)c3sccc32)CC1`, the Potency [1] was “inactive”, the Potency [3] was “inactive” and the Potency [2] was “inactive”.

For `CN1C(=O)N(c2ccccc2Br)Cc2cnc(Nc3ccc4c(c3)OCC(CO)O4)nc21` (stereo not given), the Potency [1] was “inactive” and the Potency [2] was “inactive”.

For `O=[N+]([O-])c1cccc(S(=O)(=O)NCCNS(=O)(=O)c2cccc([N+](=O)[O-])c2)c1`, the Potency [1] was “inactive” and the Potency [2] was “inactive”.

With `CCOC(=O)C1CC(=O)C(=C(O)C2CC2)C(=O)C1` (stereo not given) the Potency [3] was “inactive” and the Potency [2] was “inactive”.

For `c1ccc(CCCc2ccccn2)cc1`, the Potency [1] was “inactive” and the Potency [2] was “inactive”.

With `O=C(c1ccc(F)cc1)C1CCN(CCn2c(=O)[nH]c3ccccc3c2=O)CC1` the Potency [1] was “inactive” and the Potency [2] was “inactive”.

For `COc1cc2ncnc(Nc3ccc(F)c(Cl)c3)c2cc1OCCCN1CCOCC1`, the Potency [1] was “inactive” and the Potency [2] was “inactive”.

In the case of `C=CC(=O)OCC[N+](C)(C)C`, the Potency [1] is reported as “inactive” and the Potency [2] is reported as “inactive”.

For `CCN(CC)CCNC(=O)c1ccc(NC(C)=O)cc1`, the Potency [1] was “inactive” and the Potency [2] was “inactive”.

`COc1ccnc2c1CCCCC2S(=O)c1nc2ccccc2[nH]1` (stereo not given) was tested, and the Potency [1] was “inactive” and the Potency [2] was “inactive”.

With `c1ccc2c(CC3=NCCN3)cccc2c1` the Potency [1] was “inactive” and the Potency [2] was “inactive”.

For `Cc1cc(-c2ccc(N=Nc3cc(S(=O)(=O)O)c4ccccc4c3N)c(C)c2)ccc1N=Nc1cc(S(=O)(=O)O)c2ccccc2c1N`, the Potency [1] was “inactive” and the Potency [2] was “inactive”.

`Cc1ccc(CCn2c3c(c4cc(Cl)ccc42)CN(C)CC3)cn1` was tested, and the Potency [3] was 19.5 µM (active) and the Potency [2] was “inactive”.

For `CC(=O)OCC(CCn1cnc2cnc(N)nc21)COC(C)=O`, the Potency [1] was “inactive” and the Potency [2] was “inactive”.

`CSc1ccc2c(c1)C(N1CCN(C)CC1)Cc1ccccc1S2` (stereo not given) was tested, and the Potency [1] was “inactive” and the Potency [2] was “inactive”.

`CC(C)=CCC1=C(O)c2ccccc2C(=O)C1=O` was tested, and the Potency [1] was “inactive” and the Potency [2] was “inactive”.

`NC(N)=N/N=C/c1c(Cl)cccc1Cl` was tested, and the Potency [1] was “inactive” and the Potency [2] was “inactive”.
